The campaign covered roughly 39,000 compounds. About 3,300 (8.5%) were called active. The full list was thinned out, with actives kept by preference.
tested on: HepG2; experiment: cytotoxicity call (relative viability < 0.9); conditions: 10 µM

SMILES | cytotoxicity call
O=C(C[C@H]1C[C@@H]2c3cc(NS(=O)(=O)c4ccc(F)cc4)ccc3O[C@@H]2[C@H](CO)O1)N1CCOCC1 | inactive
C[C@@H]1CCCCO[C@@H](CN(C)C(=O)NC2CCCCC2)[C@@H](C)CN([C@@H](C)CO)C(=O)c2cc(NC(=O)Nc3ccc4c(c3)OCO4)ccc2O1 | inactive
C[C@H](CO)N1C[C@H](C)[C@H](CN(C)S(=O)(=O)c2ccccc2)OCCCC[C@H](C)Oc2ccc(NC(=O)Nc3ccc(C(F)(F)F)cc3)cc2C1=O | inactive
O=C(C[C@@H]1CC[C@@H]2[C@H](COC[C@@H](O)CN2S(=O)(=O)c2ccccc2)O1)N1CCc2ccccc2C1 | inactive
C[C@H](CO)N1C[C@H](C)[C@H](CN(C)S(=O)(=O)c2cn(C)cn2)Oc2ncc(C#Cc3ccccc3)cc2C1=O | inactive
C[C@H](CO)N1C[C@H](C)[C@@H](CN(C)C(=O)Nc2ccc(C(F)(F)F)cc2)Oc2c(NC(=O)NC3CCCCC3)cccc2C1=O | inactive
O=C(N[C@@H]1CC[C@H](CCNS(=O)(=O)c2ccccc2)O[C@@H]1CO)c1cnccn1 | inactive
C[C@H]1CN([C@@H](C)CO)C(=O)c2cc(NC(=O)Nc3ccc(C(F)(F)F)cc3)ccc2O[C@H]1CN(C)Cc1ccc(C(F)(F)F)cc1 | inactive
C[C@@H]1CN([C@H](C)CO)C(=O)c2c(c3ccccc3n2C)-c2ccccc2CO[C@H]1CN(C)C(=O)Nc1cccc(C(F)(F)F)c1 | inactive
C[C@@H]1CCCCO[C@@H](CN(C)Cc2ccc3c(c2)OCO3)[C@@H](C)CN([C@H](C)CO)C(=O)c2cc(NS(=O)(=O)c3ccc(F)cc3)ccc2O1 | active
CC(=O)n1cc([C@@H]2C=C(C(=O)N3CCCCCCC3)O[C@H](OCc3ccc(CO)cc3)C2)c2ccccc21 | inactive
CS(=O)(=O)N1C[C@@H]2COC[C@@]2(CN2CCOCC2)C1 | inactive
C[C@H](CO)N1C[C@H](C)[C@H](CN(C)C(=O)Nc2ccc3c(c2)OCO3)Oc2ccc(NC(=O)CCN3CCOCC3)cc2C1=O | inactive
C[C@@H]1CCCCO[C@@H](CN(C)Cc2ccc(Cl)c(Cl)c2)[C@@H](C)CN([C@@H](C)CO)C(=O)c2cc(NC(=O)Nc3ccc4c(c3)OCO4)ccc2O1 | active
C[C@@H]1CN([C@H](C)CO)C(=O)c2cccc(NC(=O)c3nc4ccccc4s3)c2O[C@@H]1CN(C)Cc1ccc(Oc2ccccc2)cc1 | inactive
CC(C)N(C[C@H]1O[C@@H](n2cnc3c(N)ncnc32)[C@H](O)[C@@H]1O)[C@H]1C[C@@H](CCc2nc3ccc(C(C)(C)C)cc3[nH]2)C1 | active
CC(C)NC(=O)Nc1ccc2c(c1)C(=O)N([C@@H](C)CO)C[C@H](C)[C@@H](CN(C)S(=O)(=O)c1cn(C)cn1)OCCCC[C@H](C)O2 | inactive
Cc1ccc(S(=O)(=O)N(C)C[C@@H]2OCCCC[C@@H](C)Oc3ccc(NC(=O)C4CCCCC4)cc3C(=O)N([C@H](C)CO)C[C@@H]2C)cc1 | inactive
COc1ccc(CN(C)C[C@H]2OCCCC[C@H](C)Oc3ccc(NS(=O)(=O)c4ccc(F)cc4)cc3C(=O)N([C@H](C)CO)C[C@H]2C)cc1 | inactive
COc1cccc(C#Cc2cnc3c(c2)C(=O)N([C@@H](C)CO)C[C@@H](C)[C@H](CN(C)C(=O)C2CCC2)O3)c1 | inactive
C[C@@H]1CN([C@@H](C)CO)C(=O)Cc2cc(NC(=O)CCC(F)(F)F)ccc2O[C@H]1CN(C)Cc1ccc(C(F)(F)F)cc1 | inactive
C=CCNC(=O)[C@H]1[C@@H]2C(=O)O[C@@H](c3ccccc3)[C@@H](c3ccccc3)N2[C@@H](c2ccc(OCCO)cc2)[C@]12C(=O)Nc1ccc(C#CC3=CCCCC3)cc12 | inactive
COc1ccc2cc3[n+](cc2c1OC)CCc1cc2c(cc1-3)OCO2.[Cl-] | active

SMILES | cytotoxicity call
Cc1ccc(S(=O)(=O)Nc2ccc3c(c2)C(=O)N([C@@H](C)CO)C[C@H](C)[C@H](CN(C)Cc2ccc(C(F)(F)F)cc2)O3)cc1 | inactive
COc1ccc(S(=O)(=O)N(C)C[C@@H]2Oc3ccc(NS(=O)(=O)c4ccc(C)cc4)cc3CC(=O)N([C@H](C)CO)C[C@@H]2C)cc1 | inactive
Cn1cc(-c2cc3c(N4CCN(c5ncc([C@@](C)(N)c6ccc(F)cc6)cn5)CC4)ncnn3c2)cn1 | active
C[C@@H]1CCCCO[C@H](CN(C)S(=O)(=O)c2ccc(F)cc2)[C@@H](C)CN([C@H](C)CO)C(=O)c2cc(NC(=O)Nc3ccc(C(F)(F)F)cc3)ccc2O1 | active
CSCc1nc(=O)cc(C(=O)O)[nH]1 | inactive
O=C(CN1CCOCC1)NCC[C@H]1CC[C@@H](NS(=O)(=O)c2ccc(F)cc2)[C@H](CO)O1 | inactive
CC1CC2C3CCC4=CC(=O)C=CC4(C)C3(Cl)C(O)CC2(C)C1(OC(=O)c1ccco1)C(=O)CCl (centres undefined) | active
C[C@@H]1CN([C@H](C)CO)C(=O)c2cc(NS(=O)(=O)c3ccc(F)cc3)ccc2O[C@H]1CN(C)C(=O)Nc1ccc(C(F)(F)F)cc1 | inactive
CN(C)CC[C@H](CSc1ccccc1)Nc1ccc(S(=O)(=O)NC(=O)c2ccc(N3CCN(Cc4ccccc4-c4ccc(Cl)cc4)CC3)cc2)cc1[N+](=O)[O-] | inactive
Cn1cnc(S(=O)(=O)N2C[C@@H](O)COC[C@H]3O[C@H](CC(=O)NC4Cc5ccccc5C4)CC[C@@H]32)c1 | inactive
C[C@H]1CN([C@@H](C)CO)C(=O)Cc2cc(NC(=O)Cn3cnnn3)ccc2O[C@H]1CN(C)S(=O)(=O)c1cccs1 | inactive
Cl.Cl.Fc1ccc(C(c2ccc(F)cc2)N2CCN(CC=Cc3ccccc3)CC2)cc1 | inactive
C[C@H]1CN([C@@H](C)CO)C(=O)c2cc(NC(=O)C3CCCCC3)ccc2O[C@@H]1CN(C)Cc1ccc(-c2ccccc2)cc1 | inactive
C[C@@H]1CCCCO[C@@H](CN(C)Cc2ccc(Cl)c(Cl)c2)[C@@H](C)CN([C@H](C)CO)C(=O)c2cc(NC(=O)C3CCCCC3)ccc2O1 | active
COc1cccnc1N | inactive
COc1ccc(NC(=O)N(C)C[C@H]2OCCCC[C@@H](C)Oc3ccc(NC(=O)c4ccncc4)cc3C(=O)N([C@@H](C)CO)C[C@H]2C)cc1 | inactive
C[C@@H]1CN([C@@H](C)CO)C(=O)c2cc(NC(=O)Nc3ccccc3)ccc2O[C@@H](C)CCCCO[C@@H]1CN(C)C(=O)NC1CCCCC1 | inactive
Cc1ccc(-c2ccc3c(c2)O[C@H](CN(C)C(=O)NC(C)C)[C@H](C)CN([C@@H](C)CO)S3(=O)=O)cc1 | inactive
C[C@@H]1CCCCO[C@@H](CN(C)S(=O)(=O)c2ccc(Cl)cc2)[C@H](C)CN([C@H](C)CO)C(=O)c2cc(NC(=O)Cc3ccccc3)ccc2O1 | active
N=c1c(C(=O)NC[C@H]2CCCO2)cc2c(=O)n3ccccc3nc2n1CCCN1CCOCC1 | inactive
C[C@H]1CCCCO[C@H](CN(C)CC2CCCCC2)[C@@H](C)CN([C@@H](C)CO)C(=O)c2cc(NC(=O)c3ccccc3)ccc2O1 | inactive
C[C@@H]1CN([C@@H](C)CO)C(=O)Cc2cc(NC(=O)Nc3ccc(C(F)(F)F)cc3)ccc2O[C@@H]1CN(C)Cc1ccccc1 | active
C[C@H](CO)N1C[C@H](C)[C@@H](CN(C)S(C)(=O)=O)OCCCC[C@H](C)Oc2ccc(NC(=O)Nc3ccc(C(F)(F)F)cc3)cc2C1=O | inactive

SMILES | cytotoxicity call
Cc1cc(C(=O)Nc2cccc3c2O[C@H](CN(C)Cc2ccc(Oc4ccccc4)cc2)[C@@H](C)CN([C@H](C)CO)C3=O)n(C)n1 | active
C[C@@H]1CN([C@@H](C)CO)C(=O)c2cc(NC(=O)Nc3cccc4ccccc34)ccc2O[C@@H]1CN(C)CC1CCCCC1 | inactive
Nc1ccccc1C(=O)N1CCOCC1 | inactive
CC(C)CC#Cc1cnc2c(c1)C(=O)N([C@@H](C)CO)C[C@@H](C)[C@@H](CN(C)C(=O)c1ccc3c(c1)OCO3)O2 | inactive
O=C(Nc1ccc(C(F)(F)F)cc1)Nc1ccc2c(c1)[C@@H]1C[C@H](CC(=O)N3CCc4ccccc4C3)O[C@H](CO)[C@@H]1O2 | inactive
C[C@@H]1CN([C@@H](C)CO)C(=O)c2c(c3ccccc3n2C)-c2ccccc2CO[C@H]1CN(C)C(=O)c1ccc(F)cc1 | inactive
O=C(O)CN1CCCCC1=O | inactive
O=C(C[C@@H]1CC[C@H]2[C@@H](COC[C@@H](O)CN2S(=O)(=O)c2ccc(Cl)cc2)O1)N[C@@H]1CCN(Cc2ccccc2)C1 | inactive
C[C@H](CO)N1C[C@H](C)[C@H](CN(C)Cc2ccc(-c3ccccc3)cc2)Oc2ccc(NC(=O)Cc3cn(C)c4ccccc34)cc2CC1=O | inactive
O=C1CN(S(=O)(=O)Cc2ccccc2)C[C@H]2[C@@H](c3ccc(C#Cc4ccc(F)cc4)cc3)[C@@H](CO)N12 | inactive
C[C@@H]1CN([C@H](C)CO)C(=O)c2cc(NC(=O)C3CC3)ccc2O[C@@H]1CN(C)C(=O)Nc1ccc2c(c1)OCO2 | inactive
COc1ccc(CN(C)C[C@H]2Oc3ccc(NC(=O)Nc4cccc5ccccc45)cc3C(=O)N([C@@H](C)CO)C[C@@H]2C)cc1 | inactive
C[C@@H]1CN([C@H](C)CO)C(=O)c2cccc(NC(=O)C3CC3)c2O[C@H]1CN(C)S(=O)(=O)c1ccccc1 | inactive
C[C@@H]1CN([C@H](C)CO)C(=O)Cc2cc(NC(=O)Nc3ccc(C(F)(F)F)cc3)ccc2O[C@H]1CN(C)Cc1ccc2c(c1)OCO2 | inactive
N[C@@H](C(=O)O)c1ccc(O)cc1 | inactive
C[C@@H]1CCCCO[C@@H](CN(C)S(=O)(=O)c2ccc(Cl)cc2)[C@H](C)CN([C@@H](C)CO)C(=O)c2cc(NC(=O)NC3CCCCC3)ccc2O1 | inactive
O=C(C[C@H]1CC[C@@H]2[C@H](COC[C@H](O)CN2C(=O)Nc2ccc(Cl)c(Cl)c2)O1)NCc1ccc(Cl)c(Cl)c1 | active
C=CCC[C@@H](Cc1ccc(F)cc1)C(=O)OC[C@@H](Cc1c[nH]c2ccccc12)NC(=O)[C@@H](CC=C)CC(=O)N[C@@H](CO)Cc1ccccc1 | inactive
C[C@H]1CN([C@@H](C)CO)C(=O)Cc2cc(NC(=O)Nc3ccc4c(c3)OCO4)ccc2O[C@@H]1CN(C)C(=O)Nc1ccc(C(F)(F)F)cc1 | inactive
C[C@H](CO)N1C[C@H](C)[C@H](CN(C)CC2CCCCC2)Oc2c(NC(=O)CCCCCC(=O)Nc3ccccc3N)cccc2C1=O | inactive
C[C@@H]1CN([C@@H](C)CO)C(=O)c2cc(NC(=O)NC3CCCCC3)ccc2O[C@H]1CN(C)Cc1ccc(C(F)(F)F)cc1 | inactive
C=CCC[C@@H](Cc1ccc(F)cc1)C(=O)OC[C@H]1CCCN1C(=O)[C@@H](CC=C)CC(=O)N(CCO)Cc1ccccc1 | inactive
C[C@H]1CCCCO[C@H](CN(C)C(=O)Nc2ccc(C(F)(F)F)cc2)[C@@H](C)CN([C@@H](C)CO)C(=O)c2cc(NC(=O)Nc3ccc(F)cc3)ccc2O1 | inactive

— the antibiotic and cytotoxicity screens of Wong et al. (2023)
